Data reported in article PMC5700166.
Substitutions are numbered along the chain they refer to.

Tests used:
Assay in all cases: protein-binding microarray (PBM); PBM: ~300 nM protein, 6 mM HEPES pH 7.8, 80 mM KCl, 0.5 mM EDTA, 0.5 mM EGTA, 6% glycerol, 35 ng/ul poly-dIdC, 1% milk, 1 h, room temperature; Ap Aiptasia and Nv Nematostella (sea anemones) / Co Capsaspora / Aq Amphimedon (sponge) / Dm Drosophila / Hu human; RHD is the Rel homology domain; high values mean tight binding
Settings in all cases: dsDNA, one strand shown
[1] = target: T1, GST-Ap-NF-kB RHD (Exaiptasia pallida (Aiptasia), UniProt A0A913YAJ5 2-422)
T1 sequence: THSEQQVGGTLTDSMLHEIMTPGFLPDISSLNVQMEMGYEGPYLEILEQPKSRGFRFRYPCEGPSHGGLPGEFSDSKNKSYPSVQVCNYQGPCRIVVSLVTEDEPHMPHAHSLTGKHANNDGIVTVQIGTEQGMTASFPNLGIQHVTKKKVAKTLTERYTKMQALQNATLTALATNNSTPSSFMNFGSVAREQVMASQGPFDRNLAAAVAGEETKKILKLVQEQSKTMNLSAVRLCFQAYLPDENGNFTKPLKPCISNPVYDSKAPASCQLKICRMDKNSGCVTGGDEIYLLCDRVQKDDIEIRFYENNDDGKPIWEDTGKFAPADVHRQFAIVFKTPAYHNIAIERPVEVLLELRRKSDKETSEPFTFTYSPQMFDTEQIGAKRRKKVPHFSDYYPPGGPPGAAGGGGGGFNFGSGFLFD

[2] = target: T2, GST-Nv-NF-kB (Cys allele) (Nematostella vectensis, UniProt E5G601 2-411)
T2 sequence: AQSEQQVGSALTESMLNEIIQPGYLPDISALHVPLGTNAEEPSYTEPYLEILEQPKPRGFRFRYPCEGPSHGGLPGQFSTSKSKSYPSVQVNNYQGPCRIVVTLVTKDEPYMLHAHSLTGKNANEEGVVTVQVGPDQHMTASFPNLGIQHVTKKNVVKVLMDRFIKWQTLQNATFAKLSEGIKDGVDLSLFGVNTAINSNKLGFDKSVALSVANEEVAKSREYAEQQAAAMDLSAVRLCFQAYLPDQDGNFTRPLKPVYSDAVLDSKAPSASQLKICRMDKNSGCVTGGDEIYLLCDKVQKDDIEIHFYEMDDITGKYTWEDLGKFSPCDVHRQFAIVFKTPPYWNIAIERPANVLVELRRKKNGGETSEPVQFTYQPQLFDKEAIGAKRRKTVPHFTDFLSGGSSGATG

[3] = target: T3, GST-Nv-NF-kB (Ser allele) (Nematostella vectensis, UniProt A7UNT2 2-411)
T3 sequence: T2 sequence with Q21R, C66S, S207N, E215Q, V217A, E225K, A268E, D399E

[4] = target: T4, GST-Co-NF-kB (Capsaspora owczarzaki, UniProt F1ARL5 200-546)
T4 sequence: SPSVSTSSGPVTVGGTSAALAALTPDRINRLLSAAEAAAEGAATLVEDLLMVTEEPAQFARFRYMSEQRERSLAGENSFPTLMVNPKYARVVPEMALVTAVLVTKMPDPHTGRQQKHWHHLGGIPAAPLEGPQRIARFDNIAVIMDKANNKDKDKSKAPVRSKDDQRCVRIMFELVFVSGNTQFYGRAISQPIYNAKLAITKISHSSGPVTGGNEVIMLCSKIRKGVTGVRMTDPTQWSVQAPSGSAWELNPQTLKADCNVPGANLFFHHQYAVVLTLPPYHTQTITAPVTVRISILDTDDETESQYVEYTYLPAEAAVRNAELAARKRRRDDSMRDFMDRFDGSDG

[5] = target: T5, GST-Dm-Relish (Drosophila melanogaster, UniProt Q94527 99-473)
T5 sequence: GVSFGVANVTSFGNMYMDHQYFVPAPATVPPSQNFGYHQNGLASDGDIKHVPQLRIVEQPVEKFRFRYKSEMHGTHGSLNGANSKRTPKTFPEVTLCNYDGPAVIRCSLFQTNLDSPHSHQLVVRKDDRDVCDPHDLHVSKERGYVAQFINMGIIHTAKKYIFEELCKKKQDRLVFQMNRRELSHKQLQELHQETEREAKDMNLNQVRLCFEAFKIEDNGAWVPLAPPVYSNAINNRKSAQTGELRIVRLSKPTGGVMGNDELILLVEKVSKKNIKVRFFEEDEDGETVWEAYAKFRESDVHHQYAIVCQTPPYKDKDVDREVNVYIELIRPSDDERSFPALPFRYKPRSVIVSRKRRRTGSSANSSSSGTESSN

[6] = target: T6, GST-Aq-NF-kB (Amphimedon queenslandica, UniProt A9Y5G7 2-389)
T6 sequence: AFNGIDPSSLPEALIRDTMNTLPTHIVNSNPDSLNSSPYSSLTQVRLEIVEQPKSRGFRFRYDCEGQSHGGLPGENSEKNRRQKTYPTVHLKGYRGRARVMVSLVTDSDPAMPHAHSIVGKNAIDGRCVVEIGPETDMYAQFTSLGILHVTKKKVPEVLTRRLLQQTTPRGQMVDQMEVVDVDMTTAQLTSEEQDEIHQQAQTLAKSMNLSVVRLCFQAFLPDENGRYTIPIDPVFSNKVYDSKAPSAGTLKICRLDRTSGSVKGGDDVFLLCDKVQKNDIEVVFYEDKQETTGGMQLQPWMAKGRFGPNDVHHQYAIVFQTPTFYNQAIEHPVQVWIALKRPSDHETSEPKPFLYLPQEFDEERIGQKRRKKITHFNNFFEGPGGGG

[7] = target: GST-Hu-p50 (Homo sapiens, UniProt P19838 7-356)
Chain of GST-Hu-p50 (P19838 7-356): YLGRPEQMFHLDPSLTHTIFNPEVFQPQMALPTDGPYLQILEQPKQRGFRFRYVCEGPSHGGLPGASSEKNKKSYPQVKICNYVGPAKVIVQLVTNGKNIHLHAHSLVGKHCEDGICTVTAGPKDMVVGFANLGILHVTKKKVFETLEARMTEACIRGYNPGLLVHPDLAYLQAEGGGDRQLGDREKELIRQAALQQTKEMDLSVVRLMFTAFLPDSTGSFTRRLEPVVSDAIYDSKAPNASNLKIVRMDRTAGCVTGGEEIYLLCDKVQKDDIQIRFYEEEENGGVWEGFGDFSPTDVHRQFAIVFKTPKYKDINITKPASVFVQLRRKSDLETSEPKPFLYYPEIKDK

Sequence	binding signal [1] [z-score]	binding signal [2] [z-score]	binding signal [3] [z-score]	binding signal [4] [z-score]	binding signal [5] [z-score]	binding signal [6] [z-score]	binding signal [7] [z-score]
CCGATTAACATCAGAATTTTCCCTGATGTTAATCGGGTCTTGATTCGCTTGACGCTGCTG	4.45	7.42	7.41	5.08	2.3	6.44	5.01
CCGATTAACATCACAATTCCCCCTGATGTTAATCGGGTCTTGATTCGCTTGACGCTGCTG	7.95	8.27	9.39	8.14	5.44	6.33	7
CCGATTAACATCAAGAGATTCCCTGATGTTAATCGGGTCTTGATTCGCTTGACGCTGCTG	3.17	3.88	3.73	2.46	2.38	4.06	2.78
CCGATTAACATCAAGAAGTTCCCTGATGTTAATCGGGTCTTGATTCGCTTGACGCTGCTG	3.54	3.73	2.6	2.42	3.58	4.79	3.17
CCGATTAACATCAAGGGGAATCCTGATGTTAATCGGGTCTTGATTCGCTTGACGCTGCTG	9.67	11	10	5.17	9.09	7.69	6.99
CCGATTAACATCAGGGGGACTAATGATGTTAATCGGGTCTTGATTCGCTTGACGCTGCTG	5.06	4.36	4.4	4.79	2.76	4.27	3.8
CCGATTAACATCAGGCAACCCCCTGATGTTAATCGGGTCTTGATTCGCTTGACGCTGCTG	5.96	3.96	3.97	2.03	6.58	6.21	5.13
CCGATTAACATCAATATCCCCCATGATGTTAATCGGGTCTTGATTCGCTTGACGCTGCTG	6.62	4.94	5.43	6.5	3.73	4.55	5.2
CCGATTAACATCAAATTCCCATGTGATGTTAATCGGGTCTTGATTCGCTTGACGCTGCTG	2.41	4.08	4.15	1.96	3.99	2.58	3.09
CCGATTAACATCAAGGGGGTTTATGATGTTAATCGGGTCTTGATTCGCTTGACGCTGCTG	7.31	6.46	7.73	2.54	8.75	6.24	7.21
CCGATTAACATCAGGGAATAACCTGATGTTAATCGGGTCTTGATTCGCTTGACGCTGCTG	4.4	6.79	6.75	2.13	8.23	7.2	5.21
CCGATTAACATCAATAATTACCCTGATGTTAATCGGGTCTTGATTCGCTTGACGCTGCTG	2.91	4.26	4.81	3.12	3.09	3.72	3.55
CCGATTAACATCAGGGGGTTACCTGATGTTAATCGGGTCTTGATTCGCTTGACGCTGCTG	8.27	6.63	5.92	4.04	9.18	8.61	5.51
CCGATTAACATCACGGGAAAATCTGATGTTAATCGGGTCTTGATTCGCTTGACGCTGCTG	3.98	5.79	6.4	5.43	2.07	5.16	3.87
CCGATTAACATCAAGGGAGTCCCTGATGTTAATCGGGTCTTGATTCGCTTGACGCTGCTG	5.78	4.59	4.3	1.18	8.56	4.92	3.72
CCGATTAACATCAGGGAATGCCCTGATGTTAATCGGGTCTTGATTCGCTTGACGCTGCTG	5.58	7.18	4.19	1.43	7.7	7.91	3.67
CCGATTAACATCAGGAAATTCCCTGATGTTAATCGGGTCTTGATTCGCTTGACGCTGCTG	6.31	9.9	8.03	4.13	6.79	9.8	6.16
CCGATTAACATCAAAGAACCCCCTGATGTTAATCGGGTCTTGATTCGCTTGACGCTGCTG	8	6.95	7.44	3.51	8.69	6.42	6.47
CCGATTAACATCACGGGGTTTCCTGATGTTAATCGGGTCTTGATTCGCTTGACGCTGCTG	6.06	4.79	2.69	2.61	7.75	5.93	4.42
CCGATTAACATCAGGGGAAAACCTGATGTTAATCGGGTCTTGATTCGCTTGACGCTGCTG	9.38	10.6	11.5	7.99	8.9	9.77	6.91
CCGATTAACATCAGTAATCCCCATGATGTTAATCGGGTCTTGATTCGCTTGACGCTGCTG	6.5	5.74	6.91	3.87	6.04	4.5	5.31
CCGATTAACATCAGGGGAAACAATGATGTTAATCGGGTCTTGATTCGCTTGACGCTGCTG	5.65	7.25	9.76	8.67	3.09	4.59	5.36
